Screens (PubChem)
KinaseGlo FLuc = Counterscreen for Luciferase (Kinase-Glo TM) Inhibition. Kinase-Glo luciferase, ATP luminescence, 8 min. AID 1379, 2008. 200,000 compounds, 0.28% hits. Potency, µM (titrated, usually from 38.3 µM), inactives show at the highest dose activity change, negative = inhibition, hits mostly inhibitors. Luciferin 4-monooxygenase (Photuris pensylvanica), Q27757; also: % is scaled to controls: 0 for no effect and ±100 for the full control effect; nearly all actives have a fitted effect of over 60% in size
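Recombinant Kinase-Glo luciferase, 10 uM ATP (linear range), luciferin; imidazole pH 7.2 / KCl / MgCl2 / Tween / BSA buffer; 8 min RT; luminescence.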
HttQ103 aggreg = qHTS Multiplex Assay to Identify Dual Action Probes in a Cell Model of Huntington: Aggregate Formation (GFP). PC12 HttQ103-GFP aggregates, Acumen cytometry, 40 h. Potency, µM (doses to about 46.1 µM), for the others: top-dose activity change, negative = inhibition, hits mostly inhibitors. 220,000 compounds, 1.1% hits; also: % is scaled to controls: 0 for no effect and ±100 for the full control effect; nearly all actives have a fitted effect of over 60% in size
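Huntingtin Q103 exon 1–GFP aggregates in induced PC12 cells (100 nM tebufenozide) were quantified by cytometry from lysates, with compounds dosed in titration.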
Lamin A splicing = qHTS Assay for Modulators of Lamin A Splicing; 200,000 compounds, 0.01% hits; HeLa LMNA splicing GFP/RFP minigene ratio, 48 h; Potency, µM (titrated, usually from 46.1 µM), inactives show top-dose ratio change, negative = inhibition, usual class: inhibitors; AID 1487, 2009; active = well fitted inhibition curve with a large enough effect in the signal ratio, with a control signal flat, not every such curve was filed as active; inconclusive = small, poorly fitted or top-dose-only effect, or effect the other way, or a change in a side signal; the % refers to the signal ratio; also: % is scaled to controls: 0 for no effect and ±100 for the full control effect
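S3 HeLa cells stably expressing lamin A-EGFP splicing minigene plus DsRed2, 600 cells/well, 48 h compound exposure at 37C. Laser-scanning cytometry; analysed as GFP (500-530 nm)/RFP (575-640 nm) total intensity ratio; 0.5% DMSO vehicle.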
ALDH1A1 inh = qHTS Assay for Inhibitors of Aldehyde Dehydrogenase 1 (ALDH1A1); Aldehyde dehydrogenase 1A1 (Homo sapiens), P00352; Purified ALDH1A1, NADH fluorescence, propionaldehyde substrate; Potency, µM (highest dose often 75.3 µM), inactives show top-dose activity, negative = inhibition, most hits filed as inhibitors; 220,000 compounds, 7.3% hits; AID 1030, 2008; active = well fitted inhibition curve with a large enough effect, not every such curve was filed as active; inconclusive = small, poorly fitted or top-dose-only effect, or another doubt; inactive = no such curve, though single readings can be large or run the other way;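 also: plate controls were no enzyme wells and a reference inhibitor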
Target sequence (P00352 whole entry, looked up): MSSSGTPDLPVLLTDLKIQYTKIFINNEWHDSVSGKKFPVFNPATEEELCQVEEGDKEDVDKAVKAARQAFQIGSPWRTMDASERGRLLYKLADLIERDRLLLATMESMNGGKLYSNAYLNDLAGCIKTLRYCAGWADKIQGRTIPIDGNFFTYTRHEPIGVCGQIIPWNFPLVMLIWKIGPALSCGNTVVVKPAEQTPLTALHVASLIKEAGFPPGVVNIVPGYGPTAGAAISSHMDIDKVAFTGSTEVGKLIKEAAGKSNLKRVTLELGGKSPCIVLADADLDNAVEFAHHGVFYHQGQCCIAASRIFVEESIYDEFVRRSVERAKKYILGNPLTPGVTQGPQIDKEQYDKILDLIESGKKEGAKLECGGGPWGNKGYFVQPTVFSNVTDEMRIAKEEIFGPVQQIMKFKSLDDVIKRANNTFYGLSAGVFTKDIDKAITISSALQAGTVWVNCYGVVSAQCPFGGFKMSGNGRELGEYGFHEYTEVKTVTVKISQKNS
HTT cytoprotect = qHTS Multiplex Assay to Identify Dual Action Probes in a Cell Model of Huntington: Cytoprotection (ATP). PC12 HTT-Q103 induced, cytoprotection, ATP luminescence, 40 h. Potency, µM (titrated, usually from 56.4 µM), without a hit: cytoprotection (ATP increase), hits mostly activators. 230,000 compounds, 0.14% hits; also: % of control where 0% means no effect; nearly all actives have a fitted effect of over 45% in size
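Compounds added alongside 100 nM tebufenozide, which induces toxic Q103 huntingtin exon 1-GFP in stable PC12 cells; surviving cells quantified by luminescent ATP measurement. Medium: phenol red-free DMEM, 5% equine and 5% calf serum.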
HPGD inh = qHTS Assay for Inhibitors of HPGD (15-Hydroxyprostaglandin Dehydrogenase); 15-hydroxyprostaglandin dehydrogenase [NAD(+)] (Homo sapiens), P15428; purified HPGD, NADH fluorescence kinetic, PGE2 substrate; Potency, µM, for the others: top-dose activity change, negative = inhibition, usual class: inhibitors; 150,000 compounds, 4.3% hits; AID 894, 2007; active = well fitted inhibition curve with a large enough effect, not every such curve was filed as active; inconclusive = small, poorly fitted or top-dose-only effect, or another doubt; inactive = no such curve, though single readings can be large or run the other way; also: % is scaled to controls: 0 for no effect and ±100 for the full control effect
Target sequence (P15428 whole entry, looked up): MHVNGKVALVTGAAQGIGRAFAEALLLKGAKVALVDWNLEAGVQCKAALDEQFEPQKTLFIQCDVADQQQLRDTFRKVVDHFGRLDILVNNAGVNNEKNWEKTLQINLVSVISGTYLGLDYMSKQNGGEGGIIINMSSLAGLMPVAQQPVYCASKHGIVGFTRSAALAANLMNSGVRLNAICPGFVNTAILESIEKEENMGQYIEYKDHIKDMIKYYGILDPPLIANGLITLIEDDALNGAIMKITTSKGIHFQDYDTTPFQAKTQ
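20 nM HPGD preincubated 15 min at room temperature with compound in 50 mM Tris-HCl pH 8, 0.01% Tween 20. Started with 1 mM NAD+ and 30 uM prostaglandin E2; NADH fluorescence (360/450 nm) read 5 times over 30-s intervals, last minus first.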
* hit, by the source's call; [ ] = remark or other dose. Sampled rows, rich in hits. Any-hit rate of the full collection: about 9%. Unless noted, calls follow the shape of the dose curve; as a rule, active = well fitted curve in the direction sought with a large enough effect; inconclusive = small, poorly fitted or top-dose-only effect, or another doubt; inactive = no such curve, though single readings can be large; an effect the other way counts as inactive or inconclusive. Potency is read from the fitted curve at half-maximal effect.

For COc1ccc(N=C2S/C(=C\c3ccc(OCC(=O)O)cc3)C(=O)N2CCc2c[nH]c3ccccc23)cc1 the results were KinaseGlo FLuc 4.8%, HttQ103 aggreg 26.0%[9.22 µM], ALDH1A1 inh inconclusive and HTT cytoprotect 7.3%.
Cc1cc(NC(c2cccnc2)c2ccc3cccnc3c2O)no1 (configuration not stated) was read as KinaseGlo FLuc -0.1%, HttQ103 aggreg inconclusive, Lamin A splicing inconclusive, ALDH1A1 inh -1.1%, HTT cytoprotect -85.7% and HPGD inh -12.2%.
For Cc1cccc(N2CCN(C(=O)c3ccc(NC(=O)C4CCCO4)cc3)CC2C)c1 (configuration not stated) the results were KinaseGlo FLuc 5.1%, HttQ103 aggreg -31.1%, Lamin A splicing -1.8%, ALDH1A1 inh 1.2%, HTT cytoprotect -4.8% and HPGD inh -10.8%.
`Cc1oc(-c2ccc3c(c2)OCCO3)cc1C(=O)NCC(=O)O` gave KinaseGlo FLuc -1.7%, HttQ103 aggreg -23.5%[9.22 µM], Lamin A splicing 1.0%[46 µM], ALDH1A1 inh inconclusive and HTT cytoprotect 1.9%[10 µM].
For Fc1ccc(-c2cc(-c3nnc4n3CCCCC4)c3ccccc3n2)cc1 the results were KinaseGlo FLuc 1.3%, HttQ103 aggreg inconclusive, Lamin A splicing -14.5%, ALDH1A1 inh 7.1%, HTT cytoprotect 35.3%[10 µM] and HPGD inh -9.7%.
For C=CCOC(=O)C(=O)/C=C/c1ccc2c(c1)Cc1ccccc1-2 the results were HttQ103 aggreg 22.0%[9.22 µM], ALDH1A1 inh 1.2% and HTT cytoprotect 26.7%[10 µM].
Screening Cc1cccc(NC(=O)COC(=O)CCc2ccc(S(=O)(=O)N3CCOCC3)cc2)c1C returned KinaseGlo FLuc 4.1%, HttQ103 aggreg 0.3%[9.22 µM], ALDH1A1 inh 3.55µM* and HTT cytoprotect -4.1%.
`CCN(CC)C(NC(=O)Cc1ccccc1)C(Cl)(Cl)Cl` (configuration not stated) gave KinaseGlo FLuc -1.2%, HttQ103 aggreg 9.8%, Lamin A splicing 6.1%, ALDH1A1 inh inconclusive, HTT cytoprotect -4.6% and HPGD inh 14.1µM*.
Cc1cc(/C=C2\SC(=O)NC2=O)c(C)n1-c1ccc(N2CCOCC2)cc1 was read as HttQ103 aggreg -4.2%[9.22 µM], ALDH1A1 inh -5.0% and HTT cytoprotect -7.5%[10 µM].
Screening CCC(C)NS(=O)(=O)c1ccc(OCC(=O)Nc2ccc3c(c2)OCO3)cc1 (configuration not stated) returned KinaseGlo FLuc 2.2%, HttQ103 aggreg 8.7%[9.22 µM], Lamin A splicing 0.7%, ALDH1A1 inh 1.26µM*, HTT cytoprotect -8.7% and HPGD inh -14.9%.
`OCCC1CN(Cc2ccc3nsnc3c2)CCN1CCc1ccccc1` (configuration not stated) gave KinaseGlo FLuc 6.6%, HttQ103 aggreg 11.8%[9.22 µM], Lamin A splicing 6.9%[46 µM], ALDH1A1 inh -0.9% and HTT cytoprotect 17.5%[10 µM].
Screening Cc1nc(NC(=O)c2ccc([N+](=O)[O-])cc2Cl)sc1C(=O)N(C)C returned KinaseGlo FLuc -3.2%, HttQ103 aggreg 13.2%, Lamin A splicing 15.2%, ALDH1A1 inh 12.6µM* and HPGD inh 14.1µM*.
C=CCn1c(SCC(=O)NCCCC)nc2scc(-c3ccco3)c2c1=O was read as KinaseGlo FLuc -1.4%, HttQ103 aggreg -3.3%, Lamin A splicing -6.5%, ALDH1A1 inh 20µM*, HTT cytoprotect -23.0%[10 µM] and HPGD inh -21.8%.
Screening COc1ccc(N=C2SCC(c3ccccc3)=NN2C)cc1 returned HttQ103 aggreg -15.2%[9.22 µM], ALDH1A1 inh -3.0% and HTT cytoprotect -16.0%[10 µM].
CC(=O)c1ccc(N2CCN(C(=O)c3ccc(NC(=O)C4CCCO4)cc3)CC2)cc1 (configuration not stated) was read as KinaseGlo FLuc -2.5%, HttQ103 aggreg -12.9%, Lamin A splicing -3.0%, ALDH1A1 inh -9.1%, HTT cytoprotect 19.6%[1.9 µM] and HPGD inh 25.1µM*.
Screening CCOc1ccc(S(=O)(=O)N2CCN(C(=O)c3cccn3C)CC2)cc1 returned KinaseGlo FLuc -2.0%, HttQ103 aggreg -18.2%, Lamin A splicing inconclusive, ALDH1A1 inh 1.6%, HTT cytoprotect -0.9% and HPGD inh -5.3%.
CC1(C)Cc2c(C#N)c(N3CCN(C(=O)c4ccccc4)CC3)nc(-c3ccco3)c2CS1 was read as KinaseGlo FLuc 4.2%, HttQ103 aggreg -5.9%, Lamin A splicing -10.9%, ALDH1A1 inh 0.9%, HTT cytoprotect 2.3%[10 µM] and HPGD inh inconclusive.
CN(Cc1cnn(C)c1)C(=O)c1sc2cccc(Cl)c2c1Cl was read as KinaseGlo FLuc -3.0%, HttQ103 aggreg -18.5%, Lamin A splicing inconclusive, ALDH1A1 inh inconclusive, HTT cytoprotect 7.2% and HPGD inh 28.2µM*.
O=C(CSc1ccccn1)c1ccc(F)cc1 was read as KinaseGlo FLuc -17.3%, HttQ103 aggreg 9.5%, Lamin A splicing 10.1%, ALDH1A1 inh inconclusive, HTT cytoprotect -5.8% and HPGD inh 25.1µM*.
CCOC(=O)N1CCN(C(c2ccc(F)cc2)c2sc3nc(C)nn3c2O)CC1 (configuration not stated) was read as KinaseGlo FLuc 4.1%, HttQ103 aggreg -7.9%, Lamin A splicing -6.7%, ALDH1A1 inh -2.8%, HTT cytoprotect 4.4%[10 µM] and HPGD inh -10.5%.
CCOc1ccc(-n2c(C)c(C(C)=O)c(C(C)=O)c2C)cc1 was read as KinaseGlo FLuc -0.9%, HttQ103 aggreg -30.4%, Lamin A splicing -11.5%, ALDH1A1 inh 22.4µM*, HTT cytoprotect 29.0%[10 µM] and HPGD inh -10.0%.
Screening CNc1ccc(/C=C/C(=O)c2ccc(C)cc2)cc1[N+](=O)[O-] returned KinaseGlo FLuc 1.7%, HttQ103 aggreg -12.4%, Lamin A splicing inconclusive, ALDH1A1 inh 17.3%, HTT cytoprotect -0.7%[10 µM] and HPGD inh -16.8%.
CC(=O)N1CCN(c2ccc([N+](=O)[O-])cc2)CC1 was read as KinaseGlo FLuc -1.3%, HttQ103 aggreg -10.4%[9.22 µM], Lamin A splicing 0.8%[46 µM], ALDH1A1 inh 0.9% and HTT cytoprotect -6.2%[10 µM].
`CC1CCN(c2c(NCC3CCC(C(=O)NCc4ccc(F)cc4)CC3)c(=O)c2=O)CC1` (configuration not stated) gave HttQ103 aggreg -10.9%[9.22 µM] and HTT cytoprotect 19.9%[10 µM].
For OC(COCc1ccc2c(c1)OCO2)CN1CCC(Cc2ccccc2)CC1 (configuration not stated) the results were KinaseGlo FLuc 2.0%, HttQ103 aggreg -0.2%, Lamin A splicing inconclusive, ALDH1A1 inh -4.2% and HTT cytoprotect 7.6%[10 µM].
Screening Cc1cc(=O)[nH]c(N=N/C(=N/Nc2ccc(O)cc2)c2ccccc2)n1 returned KinaseGlo FLuc 7.94µM*, HttQ103 aggreg 1.58µM*, Lamin A splicing -5.7%, ALDH1A1 inh 14.1µM*, HTT cytoprotect -90.4%[10 µM] and HPGD inh 31.6µM*.
